sEH inh: inhibitors of human soluble epoxide hydrolase | P34913 | recombinant human sEH enzymatic activity assay | inhibition, % at 2 µM | actives 0.34% (n = 91,000) | AID 707; in the data active = inhibition above about 80%
PLAP act: activates human placental alkaline phosphatase. P05187. purified PLAP enzyme, luminescent substrate read-out; active compounds read high. activation fold at 20 µM. actives 1.2% (n = 96,000); in the data active = activation fold above about 2
Target sequence (P05187 whole entry, looked up): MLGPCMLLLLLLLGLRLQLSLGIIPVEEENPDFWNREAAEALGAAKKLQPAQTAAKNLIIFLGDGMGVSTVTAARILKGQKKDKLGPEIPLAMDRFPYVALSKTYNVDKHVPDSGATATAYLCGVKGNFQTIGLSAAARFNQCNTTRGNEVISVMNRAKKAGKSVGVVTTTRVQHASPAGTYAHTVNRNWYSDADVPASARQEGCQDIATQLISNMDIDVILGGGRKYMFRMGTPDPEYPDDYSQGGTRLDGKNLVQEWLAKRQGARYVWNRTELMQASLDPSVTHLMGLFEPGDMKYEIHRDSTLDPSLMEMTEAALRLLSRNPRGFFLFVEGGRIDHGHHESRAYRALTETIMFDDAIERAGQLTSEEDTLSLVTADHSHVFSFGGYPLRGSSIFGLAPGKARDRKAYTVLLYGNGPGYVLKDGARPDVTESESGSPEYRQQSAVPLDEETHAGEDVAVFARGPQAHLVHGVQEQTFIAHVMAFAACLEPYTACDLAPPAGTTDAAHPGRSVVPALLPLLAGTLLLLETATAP
BAP1 inh: human BAP1 deubiquitinase inhibition; recombinant BAP1, Ub-AMC hydrolysis fluorescence kinetic; active compounds read low; calls only at 20 µM; actives 0.48% (n = 72,000); AID 436;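 active = activity remaining at or below 50% of control, provided the compound also passes the data quality filters; inactive = the rest, including low values that fail the filters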;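 also: 100% = DMSO wells rate and 0% = substrate alone blank rate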
sEH act: soluble epoxide hydrolase (human) activation; purified human sEH enzymatic activity, activator screen; P34913; actives 0.04% (n = 91,000); AID 717; activation, % at 2 µM; in the data active = activation above about 37%
Starred values were filed as active, the others as inactive; i = inactive; x = not tested or not shown; + = active, no number. Most compounds without a hit are left out; they make up all but 1.5% or so of the library.

SMILES	sEH inh	PLAP act	BAP1 inh	sEH act
CC(C)CC(C(=O)Nc1ccccc1C(C)C)N1C(=O)c2ccccc2C1=O (stereo unspecified)	x	x	i	x
Fc1ccc(C(c2nnnn2Cc2cccs2)N2CCN(C3CCCCC3)CC2)cc1 (stereo unspecified)	-8	2.1*	i	10
COCCN1CCn2c(nc3cc(NC(=O)NC4CCCCC4)ccc32)C1	76	1.5	x	-76
CCCCCC(=O)N1CCCC(c2nc(-c3ccc(OC)cc3)no2)C1 (stereo unspecified)	5	1.5	x	-7
CCN1CCN(c2nc3ccccc3nc2C(C#N)S(=O)(=O)c2ccc(C)c(C)c2)CC1 (stereo unspecified)	-6	2*	x	3
CC(C)c1cc(=O)oc2c3c4c(cc12)CCCN4CCC3	x	2*	x	x
CCc1c(C)[nH]c2nc3ccccc3n2c1=O	-8	2.3*	x	7
O=C(NCCC1=CCCCC1)c1ccc2c(c1)N(Cc1ccccc1)C(=O)CS2	82*	1.1	x	-82
C=CCc1c(C)nc(C)nc1N/N=C/c1ccc([N+](=O)[O-])cc1	7	1.3	x	-7
CCSc1nnc2c(n1)OC(c1ccc3ccccc3c1)Nc1ccccc1-2 (stereo unspecified)	x	x	i	x
Cc1ccc(C(=O)Nc2ccccc2F)cc1	x	x	i	x
CCOC(=O)c1cccc(N2C(=O)C3C4CCC(C4)C3C2=O)c1 (stereo unspecified)	x	x	i	x
COc1ccccc1CNC(=O)CSCc1cnn(-c2ccccc2)c1-n1cccc1	17	2.7*	x	-15
O=C(Nc1nc(-c2cccc([N+](=O)[O-])c2)cs1)c1ccccc1Br	x	x	i	x
Cn1c(Cc2cccs2)nnc1SCc1nc2ccccc2[nH]1	x	2*	i	x
Nc1scc[n+]1CC(=O)c1ccc(Cl)cc1	x	x	i	x
COCCCNC(=S)NNC(=O)c1cccnc1	-8	2.7*	x	10
Cc1cc(N2CCCCC2)nc2ccc(NC(=O)CCC(=O)NCCC(C)C)cc12	-7	2.2*	x	4
Cc1ccccc1C(=O)NNC(=O)Cc1ccccc1	-12	2*	x	10
CC(=O)c1cccc(NC(=O)NC(C)C2CCCO2)c1 (stereo unspecified)	4	0.9	i	-4
CN(C)c1cc(NC(=O)CN2CCOCC2)c2ccccc2n1	-14	x	+	14
O=C(Nc1ccc2c(c1)OCO2)C(c1ccccc1)N1CCCCC1 (stereo unspecified)	9	0.9	i	-5
CCCCCn1c(N2CCN(c3cccc(Cl)c3)CC2)nc2c1c(=O)[nH]c(=O)n2C	9	2*	i	-10
CC(C)C(N)C(=O)N1CCOCCOCCOCC1 (stereo unspecified)	x	x	i	x
Cc1ccc(F)cc1N1C(=O)CSC1c1ccc([N+](=O)[O-])cc1 (stereo unspecified)	x	x	i	x
SMILES	sEH inh	PLAP act	BAP1 inh	sEH act
O=C(O)c1nnc(Nc2ccccc2)c2ccccc12	x	x	i	x
CCOC(=O)c1cccc(C(=O)Nc2nccs2)n1	x	x	i	x
COc1cc(NC(=O)CSCc2cnn(-c3ccccc3)c2-n2cccc2)cc(OC)c1	5	x	x	-5
COc1ccc(S(=O)(=O)NNC(=O)c2cc3cc4ccccc4nc3s2)cc1	4	2*	x	-2
Cc1cccc(C)c1NC(=O)CN1C(=O)c2ccccc2C1=O	x	x	i	x
CCn1c(C(=O)N2CCC(C(=O)NCCCSC3CCCCC3)CC2)cc2sccc21	96*	1.7	i	-96
O=C(O)CCC(=O)Nc1sc2c(c1C(=O)Nc1ccccc1)CCCC2	x	x	i	x
CCOc1ccc(C(=O)Nc2ccc(NC(=O)c3ccc(C(C)(C)C)cc3)cc2)cc1Cl	x	x	i	x
COc1ccccc1-n1c(C)cc(C(C[N+](=O)[O-])c2ccc(C)cc2)c1C (stereo unspecified)	x	x	i	x
CCCOC(=O)c1ccc(NC(=O)COc2ccc(Cl)cc2)cc1	x	x	i	x
O=C(O)c1ccccc1-c1ccccc1C(=O)NCCCO	-33	1.1	x	37*
COc1ccc(NC(=O)N2CCCC(c3nc(-c4ccc(C(C)C)cc4)no3)C2)cc1 (stereo unspecified)	92*	1.3	i	-92
COc1ccccc1NS(=O)(=O)c1cccc(C(=O)NN)c1	94*	0.9	x	-94
COc1ccc(NC(=O)C2CCN(Cc3cnn(-c4ccccc4)c3-n3cccc3)CC2)cc1OC	13	x	i	-14
COc1ccc(CCNc2nc(C)nc3c2oc2ccccc23)cc1OC	-10	2*	x	9
CCN1CCN(C(=O)Nc2ccc(Cc3ccc(NC(=O)N4CCN(CC)CC4)cc3)cc2)CC1	x	2*	i	x
CCC(CC)C1C(C#N)=C(N)Oc2n[nH]c(C)c21 (stereo unspecified)	28	2.1*	i	-27
Oc1ccc(N=Cc2ccc(Br)cc2)cc1	x	x	i	x
N#CCCN(CCC#N)S(=O)(=O)c1ccc2ccccc2c1	x	x	i	x
COc1ccc(C2C(C(=O)OCC(=O)NC(C)(C)C)CCC(=O)N2c2ccc(C)cc2)cc1OC (stereo unspecified)	0	1.7	x	-1
CC(=O)NC(=S)Nc1ccc(NC(=O)COc2ccc(Cl)cc2Cl)cc1	82*	1.1	x	-82
Cc1cc(Cl)c2c(c1)[C@]1(C(=O)N2)[C@@H]2C(=O)N(Cc3ccccc3)C(=O)[C@@H]2[C@@H]2CCCN21	-7	1.4	i	7
CC(=O)N1CCN(c2ccc(NC(=O)COc3ccc(Cl)cc3Cl)cc2)CC1	90*	1.3	i	-90
CCc1cc(C(=O)Cc2nc3ccccc3[nH]2)c(O)cc1O	20	2.3*	i	-20
CCCCOC(=O)c1cccc(NC(=O)c2c(C)cc(C)cc2C)c1	x	x	i	x
SMILES	sEH inh	PLAP act	BAP1 inh	sEH act
Cc1nn(Cc2ccc(Cl)c(Cl)c2)c(C)c1NC(=O)c1cn(-c2ccccc2)nc1-c1ccccc1	2	2.7*	x	-1
COC(C(=O)Nc1ccc(S(=O)(=O)N2CCCCC2)cc1)c1ccccc1 (stereo unspecified)	15	2*	x	-17
O=C1CC(c2ccco2)CC(O)=C1C=Nc1cc(Cl)ccc1O (stereo unspecified)	x	2.5*	i	x
CCC(C)Nc1c(N)c(=O)oc2ccccc12 (stereo unspecified)	x	x	i	x
Cc1ccc(C)c(Nc2ncnc3nc[nH]c23)c1	3	2.4*	i	-4
Cc1cccc(NC(c2ccc(O)cc2)c2ccc3ccc(C)nc3c2O)n1 (stereo unspecified)	-3	2.8*	x	2
Cc1cc(C(F)(F)F)nn1CC(=O)NNC(=S)NCC(C)C	-13	2.6*	x	15
O=C1c2ccc(-c3nc4ccccc4c(=O)o3)cc2C(=O)N1c1cccc(C(F)(F)F)c1	x	x	i	x
Cc1cc([N+](=O)[O-])ccc1NC(=O)c1ccc([N+](=O)[O-])cc1	x	x	i	x
c1ccc(CN2CCN(c3ncnc4nc[nH]c34)CC2)cc1	x	2.1*	i	x
Cc1ccc(Cl)cc1N1CCN(Cc2nc3ccsc3c(=O)[nH]2)CC1	-2	2.3*	x	2
COc1ccc(-c2[nH]ncc2-c2ccc(Cl)cc2)c(O)c1	8	2*	i	-8
CCCCCCC1CCC(C(=O)NC(CCSC)C(=O)NC(C(=O)OC)C(C)C)CC1 (stereo unspecified)	-8	2.2*	x	5
O=C(CCCOc1ccc(Cl)cc1Cl)N/N=C\C1CCCCC1	99*	1.1	x	-98
c1ccc(COc2ccc(Nc3ncnc4nc[nH]c34)cc2)cc1	7	2.3*	i	-8
CCN(CC)S(=O)(=O)c1ccc(NC(=O)c2ccccc2N(C)S(C)(=O)=O)cc1	3	2.1*	x	-4
C/C(=N\NC(=O)c1cccc(S(=O)(=O)Nc2ccccc2Cl)c1)c1ccc(-n2ccnc2)cc1	87*	1.5	x	-87

Assay outcomes (PubChem)
